Out of some 420,000 compounds screened, about 64,000 (15%) were called active. Inconclusive results (about 27%) are left out. The call rests on the fitted dose curve; in most records, active means well fitted inhibition curve with a large enough effect; inconclusive means small, poorly fitted or top-dose-only effect; inactive means flat fitted curve, though single readings scatter. The list is a sample of the results.
test: qHTS for Inhibitors of human tyrosyl-DNA phosphodiesterase 1 (TDP1): qHTS in cells in absence of CPT; conditions: DT40 Tdp1-/- hTDP1 cells, no CPT, ATP luminescence, 48 h; activity change, negative = growth inhibition: at 46.2 µM (top of the series); further: nearly all actives have a fitted effect of over 55% in size
Excerpt: Human tyrosyl-DNA phosphodiesterase 1 (TDP1) is a novel repair gene, and we propose to use it as a new target for anticancer drug development. TDP1 is not an essential protein, but under treatment with topoisomerase I poison (camptothecin: CPT), TDP1 works as a critical factor for cell survival. To directly identify novel TDP1 inhibitors active in a cellular environment, we have knocked-out the Tdp1 gene in chicken DT40 cells (Tdp1-/-) and generated a complemented counterpart cells that contains a stable transfection of the human TDP1 gene (Tdp1-/-;hTDP1 cells). For the primary screen, Tdp1-/-;hTDP1 cells will be exposed to small molecules in the presence or absence of CPT, and their growth kinetics will be evaluated after 48 hours by measuring ATP activity. […] The hit compounds will then be evaluated in the presence or absence of CPT using Tdp1-/- cells. […] In tertiary assays, biochemical gel-based assays will be used to assess whether the hit compounds specifically target TDP1.
To this end, we have screened this cell line against the MLSMR in two primary screens. In one screen we add CPT and in the other we screen in the absence of CPT; this AID represents the screen where CPT was absent.
NIH Chemical Genomics Center [NCGC]
NIH Molecular Libraries Probe Centers Network [MLPCN]
Assay Submitter (PI): Yves Pommier, NCI
DT40-hTDP1 cells without 20 nM Camptothecin (add 20 microL of DMSO in 1 L of cell culture medium) were dispensed at 400 cells/5microL/well in tissue culture treated 1536-well white wall/solid bottom assay plates (Greiner Bio-One North America, NC, U.S.A.) using a Multidrop Combi 8 channel dispenser (Thermo Fisher, Waltham, MA, USA). 23 nL compounds and controls were transferred using the pin tool (Kalypsys, San Diego, CA, USA) to the assay plates. The assay plates were then incubated at 37 masculineC for a minimum 48 hr. Three microL of Cell Titer Glo solution was added to the plates and incubated at RT in dark for 30 min. Luminescence was read using ViewLux (Perkin Elmer) with 1 sec exposure slow speed, high gain and 2x binning.
On the % scale 0 is the no-effect control and ±100 the full control effect; potency means the concentration at half of the fitted maximal effect.

| SMILES | activity change, negative = growth inhibition | Potency |
| --- | --- | --- |
| CCOC(=O)CNc1nc(Cl)nc(Nc2ccc(OC)cc2OC)n1 | -24.2% (inactive) | – |
| Cc1cc(C)cc(NS(=O)(=O)c2ccc(F)cc2)c1 | -29.8% (inactive) | – |
| Cn1c(=O)c(=O)n(C)c2cc(S(=O)(=O)NCCN3CCN(c4ccccc4F)CC3)ccc21 | -7.78% (inactive) | – |
| Cc1cccc(-n2nc3c(c2NC(=O)c2ccc(Br)o2)CSC3)c1C | -18.1% (inactive) | – |
| CNc1ccc(NC(C)=O)cc1[N+](=O)[O-] | -0.228% (inactive) | – |
| Cc1ccc(-c2c3c(=O)n(C)c(=O)n(C)c3cn2-n2cnnc2)cc1 | – | 20.6 µM (active) |
| COc1ccc(NC(=O)CCNC(=O)Cn2ccc3ccccc3c2=O)c(OC)c1 | -7.11% (inactive) | – |
| CS(=O)(=O)N1CCc2cc(C(=O)Nc3ccccc3Br)ccc21 | 6.47% (inactive) | – |
| CCCOc1ccccc1-c1nc(SCCC(=O)O)n[nH]1 | -26.8% (inactive) | – |
| N#CC1(NC(=O)COc2ccc3oc4ccccc4c3c2)CCCCC1 | -3.82% (inactive) | – |
| O=C(c1ccncc1)c1ccc([N+](=O)[O-])cc1 | -16.7% (inactive) | – |
| COc1cccc(-c2cc3nc(NCc4ccccc4OC)n(C)c(=O)c3s2)c1 | – | 20.6 µM (active) |
| Cn1nc([N+](=O)[O-])nc1Sc1ccc(C(C)(C)C)cc1 | -21.5% (inactive) | – |
| COc1ccc(Cl)cc1NS(=O)(=O)c1cccc(C(=O)NC2CCC(O)CC2)c1 (stereo not drawn) | -6.37% (inactive) | – |
| CC1CN(CCOc2ccccc2[N+](=O)[O-])CC(C)O1 (stereo not drawn) | -23.7% (inactive) | – |
| Cc1cc(-c2nnc(SCC(=O)Nc3ccc(F)cc3)n2N)n[nH]1 | 21.3% (inactive) | – |
| O=C(N[C@@H](Cc1c[nH]c2ccccc12)C(=O)O)OCC1c2ccccc2-c2ccccc21 | -25.3% (inactive) | – |
| O=C(Cc1ccccc1)NNC1CC(=O)N(c2ccc(Br)cc2)C1=O (stereo not drawn) | -2.99% (inactive) | – |
| COc1ccc(-c2onc(C)c2-c2ccc3c(c2)OCCO3)c(O)c1 | – | 18.4 µM (active) |
| COC(C[C@@H](O)C[C@H](O)[C@H](C)OCc1ccccc1)OC | 10.3% (inactive) | – |

| SMILES | activity change, negative = growth inhibition | Potency |
| --- | --- | --- |
| O=C(OCC(=O)N1CCc2ccccc21)c1ccc([N+](=O)[O-])cc1 | – | 29.1 µM (active) |
| COc1cccc(-c2coc3cc4oc(=O)c(CC(=O)O)c(C)c4cc23)c1 | -9.2% (inactive) | – |
| O=c1[nH]n2c(-c3ccccc3)nc(O)c2c2ccccc12 | -0.971% (inactive) | – |
| CCOc1ccc(N(CC(=O)Nc2ccccc2F)S(=O)(=O)c2c(C)[nH]c(=O)[nH]c2=O)cc1 | 19.9% (inactive) | – |
| Cn1cccc1C(=O)OCC(=O)NCCc1ccccc1 | 20.3% (inactive) | – |
| CCOc1ccc(/C(O)=C2/C(=O)C(=O)N(Cc3cccnc3)C2c2ccc(N(C)C)cc2)c(C)c1 (stereo not drawn) | 0.155% (inactive) | – |
| CC(=O)Nc1ccc(NC(=O)COc2ccc(-c3ccccc3)cc2)cc1 | -0.864% (inactive) | – |
| C[N+](C)(C)CCOP(=O)([O-])OC[C@H](O)CO | -9.67% (inactive) | – |
| CN(C(=O)COC(=O)c1cc(=O)[nH]c2ccccc12)C1CCCCC1 | -24.9% (inactive) | – |
| COc1ccccc1N1CCN(CC(=O)NCCc2ccc(S(N)(=O)=O)cc2)CC1 | -1.08% (inactive) | – |
| COC(=O)CNC(=O)c1ccc(OC2CCN(C(=O)C3CC3)CC2)cc1 | 11.2% (inactive) | – |
| COC(=O)c1ccccc1NC(=O)CSc1nc2c(c(=O)[nH]1)CCC2 | 5.57% (inactive) | – |
| c1cnc(N2CCN(c3ccc4ccccc4n3)CC2)nc1 | – | 18.4 µM (active) |
| Cc1ccc(NC(=O)c2nc(S(=O)(=O)Cc3cccc(C)c3)ncc2Cl)cc1 | – | 0.651 µM (active) |
| CSc1nc2nc(-c3cccc(C(F)(F)F)c3)ccn2n1 | -24.8% (inactive) | – |
| CC(C)C(c1nnnn1C1CCCC1)N1CCN(c2ccccc2F)CC1 (stereo not drawn) | – | 18.4 µM (active) |
| COc1ccc(OC)c(/C=N/NC(=O)CSc2nnc(C)n2-c2ccccc2)c1 | -3.99% (inactive) | – |
| O=C(OCCN1C(=O)c2ccccc2C1=O)Oc1ccccc1 | 3.82% (inactive) | – |
| O=C(CSc1nc2ccccc2s1)Nc1ccc(C(=O)O)cc1 | 22% (inactive) | – |
| COc1ccccc1CNc1cc(-c2ccccc2CN(C)C)ncn1 | -17.6% (inactive) | – |

| SMILES | activity change, negative = growth inhibition | Potency |
| --- | --- | --- |
| C=CCn1c(COc2ccccc2C)nnc1SCC(=O)O | 2.03% (inactive) | – |
| O=C1Cc2cc(S(=O)(=O)Nc3ccc(OC(F)(F)F)cc3)cc3c2N1CCC3 | – | 18.4 µM (active) |
| O=c1[nH]c(=O)c2nc3ccccc3nc2[nH]1 | -8.56% (inactive) | – |
| COC(=O)c1ccc(OCC(O)CN(CCO)CC(O)Cn2ccc3ccccc32)cc1 (stereo not drawn) | -27.5% (inactive) | – |
| c1ccc(-c2cnc(CN3CCN(c4ccccc4)CC3)o2)cc1 | -4.06% (inactive) | – |
| Cc1cc(CO)nn1-c1ccc([N+](=O)[O-])cc1 | -14% (inactive) | – |
| CC(=O)Nc1ccc(-c2ccnc3c2CC(C(=O)NC(C)C)O3)cc1 (stereo not drawn) | -21.1% (inactive) | – |
| C=CCN1C(=O)C2(OCCCO2)c2cccc(Cl)c21 | 10.2% (inactive) | – |
| COc1cccc(N(CC(=O)N2CCc3ccccc3C2)S(C)(=O)=O)c1 | 5.09% (inactive) | – |
| CC1C(C)N(C(=O)CCl)c2ccccc2N1C(=O)CCl (stereo not drawn) | – | 0.58 µM (active) |
| Cc1nnc(NC(=O)CSc2nc(C3CCCCC3)nc3ccccc23)s1 | -29.8% (inactive) | – |
| CC(C)(C)OC(=O)C1=C(CO)CS[C@@H]2[C@H](NC(=O)Cc3ccccc3)C(=O)N12 | -14% (inactive) | – |
| COc1cc(NC(=O)CN2CCN(S(=O)(=O)c3ccc(Br)cc3)CC2)cc(OC)c1 | -12.3% (inactive) | – |
| O=C(NCCCc1ccccc1)C(=O)c1c[nH]c2ccccc12 | -16.1% (inactive) | – |
| Cc1noc(C)c1-c1ccc(C(=O)NCc2ccncc2)c2occc12 | – | 8.2 µM (active) |
| O=C(N[C@H]1C/C=C\C(c2ccc(F)cc2)N(Cc2ccccc2)C(=O)C1)OCC1c2ccccc2-c2ccccc21 (stereo partly drawn) | – | 20.6 µM (active) |
| CCOc1cccc(=O)c2c(C)n(CC3CCCO3)c(C)c12 (stereo not drawn) | -21.8% (inactive) | – |
| CC(C)(C)n1nnc(CCc2nnn(C(C)(C)C)n2)n1 | -13.1% (inactive) | – |
